According to the supplement of paper PMC6555819:

Key:
Experiment in all cases: PBM binding z-score (relative to random genomic background probes); higher = stronger binding; sequences stand for … in GC…GCGATTGACAGCGTAGAATGAAGG
[1] = system: FXR:RXRa (NR concentration 270 nM, RXRa partner concentration 90 nM)
Outline: (§1)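 On custom Agilent 4×180K arrays, double-stranded probes with 34-nt variable regions carried direct-repeat seeds, single-nucleotide variants, half-site ablations or random human genomic background. Ligand-free nuclear receptor dimers were applied for 1 h, and binding was read with antibodies against each partner (one per run). Binding z-scores come from regression-normalized fluorescence, with the random background probes as reference.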

[2] = system: LXRa:RXRa (NR concentration 270 nM, RXRa partner concentration 90 nM)
Outline: as §1

[3] = system: LXRa homodimer (NR concentration 270 nM)
Outline: as §1

[4] = system: LXRb:RXRa (NR concentration 270 nM, RXRa partner concentration 90 nM)
Outline: as §1

[5] = system: LXRb homodimer (NR concentration 270 nM)
Outline: as §1

[6] = system: PPARa:RXRa (NR concentration 270 nM, RXRa partner concentration 90 nM)
Outline: as §1

[7] = system: PPARg:RXRa 270nM:90nM, anti-RXR (NR concentration 270 nM, RXRa partner concentration 90 nM)
Outline: as §1

[8] = system: PPARg:RXRa 30nM:10nM, anti-RXR (NR concentration 30 nM, RXRa partner concentration 10 nM)
Outline: as §1

[9] = system: PPARg:RXRa 90nM:30nM, anti-RXR (NR concentration 90 nM, RXRa partner concentration 30 nM)
Outline: as §1

| Sequence | PBM binding z-score [1] | PBM binding z-score [2] | PBM binding z-score [3] | PBM binding z-score [4] | PBM binding z-score [5] | PBM binding z-score [6] | PBM binding z-score [7] | PBM binding z-score [8] | PBM binding z-score [9] |
| --- | --- | --- | --- | --- | --- | --- | --- | --- | --- |
| GATACAGGGTCATCTAGAGGCCAGAGTATGGAAA | 6.84 | 5.02 | 0.214 | 4.22 | 0.201 | 5.87 | 5.65 | 2.33 | 4.1 |
| CCTACTGGGCCAAAACGGTCATTGATGCCGATAA | -0.421 | -0.427 | 0.0364 | -0.333 | -0.867 | 0.309 | 0.904 | -0.186 | 0.162 |
| CAATCTAGGTCACAGAGGTCAAAGTCCGTGCGTA | 7.18 | 7.04 | 7.96 | 6.3 | 2.8 | 6.7 | 8.69 | 7.34 | 9.13 |
| CGTCGAAGGTCAATGCTAGGTCAGTGAAAGCATT | 6.95 | 5.54 | 2.6 | 4.32 | 0.906 | 5.41 | 4.82 | 1.4 | 3.63 |
| CAAACTAGGTCAAAGGTCAGAGTCGAGCCAACCA | 7.83 | 6.32 | 3.45 | 6.4 | 1.62 | 7.34 | 11.1 | 13.1 | 13.7 |
| TATACTGGGTCAAAGGCCAGAGTACGAATGTCGA | 4.05 | 3.73 | 1.34 | 2.81 | 1.32 | 5.52 | 8.98 | 8.63 | 10.2 |
| CGCACTAGGTCATTGACAGGACAGTGAATAGTAA | 4.64 | 3.31 | 0.73 | 2.31 | 0.424 | 4.38 | 5.96 | 3.36 | 5.26 |
| ACTAGTAGGCCAAGGGTCACTCAAGATTAGTCCG | 2.69 | 2.91 | 0.417 | 2.98 | 0.0422 | 5.64 | 9.26 | 10.9 | 10.4 |
| ATCTCTAGGTAAATGTTCAGTGAATCCCGAGGAT | 0.0255 | -0.125 | -0.0436 | -0.389 | 0.584 | 0.133 | 1.01 | 0.602 | 0.967 |
| TTACCAAAGTGAAAGGTCGTTGATGCACGCCTTG | 1.49 | 1.82 | 0.432 | 1.57 | -0.402 | 3.17 | 5.13 | 2.97 | 5.02 |
